Data: ChEMBL document CHEMBL3988442, “University of Dundee, Small-Polar-MMV Screening Library” (2021)
For some assays here: Entries with a potency or affinity are not part of this list.

Assays:
Design in all cases: scale not given: direction of the effect not stated beside the values
[1] = molecular target: Protein translocase subunit SecA (Escherichia coli (strain K12)) (UniProt P10408); test: Assay to Identify E. coli SecA ATPase Inhibitors; assay type: functional; settings: 30 µM
[2] = molecular target: T1, Ubiquitin-activating enzyme e1, putative (Leishmania donovani (strain BPK282A1)) (UniProt E9BSI1); test: Leishmania donovani Ubiquitin Activating Enzyme (LdE1); assay type: functional; settings: 30 µM
T1 sequence (whole entry): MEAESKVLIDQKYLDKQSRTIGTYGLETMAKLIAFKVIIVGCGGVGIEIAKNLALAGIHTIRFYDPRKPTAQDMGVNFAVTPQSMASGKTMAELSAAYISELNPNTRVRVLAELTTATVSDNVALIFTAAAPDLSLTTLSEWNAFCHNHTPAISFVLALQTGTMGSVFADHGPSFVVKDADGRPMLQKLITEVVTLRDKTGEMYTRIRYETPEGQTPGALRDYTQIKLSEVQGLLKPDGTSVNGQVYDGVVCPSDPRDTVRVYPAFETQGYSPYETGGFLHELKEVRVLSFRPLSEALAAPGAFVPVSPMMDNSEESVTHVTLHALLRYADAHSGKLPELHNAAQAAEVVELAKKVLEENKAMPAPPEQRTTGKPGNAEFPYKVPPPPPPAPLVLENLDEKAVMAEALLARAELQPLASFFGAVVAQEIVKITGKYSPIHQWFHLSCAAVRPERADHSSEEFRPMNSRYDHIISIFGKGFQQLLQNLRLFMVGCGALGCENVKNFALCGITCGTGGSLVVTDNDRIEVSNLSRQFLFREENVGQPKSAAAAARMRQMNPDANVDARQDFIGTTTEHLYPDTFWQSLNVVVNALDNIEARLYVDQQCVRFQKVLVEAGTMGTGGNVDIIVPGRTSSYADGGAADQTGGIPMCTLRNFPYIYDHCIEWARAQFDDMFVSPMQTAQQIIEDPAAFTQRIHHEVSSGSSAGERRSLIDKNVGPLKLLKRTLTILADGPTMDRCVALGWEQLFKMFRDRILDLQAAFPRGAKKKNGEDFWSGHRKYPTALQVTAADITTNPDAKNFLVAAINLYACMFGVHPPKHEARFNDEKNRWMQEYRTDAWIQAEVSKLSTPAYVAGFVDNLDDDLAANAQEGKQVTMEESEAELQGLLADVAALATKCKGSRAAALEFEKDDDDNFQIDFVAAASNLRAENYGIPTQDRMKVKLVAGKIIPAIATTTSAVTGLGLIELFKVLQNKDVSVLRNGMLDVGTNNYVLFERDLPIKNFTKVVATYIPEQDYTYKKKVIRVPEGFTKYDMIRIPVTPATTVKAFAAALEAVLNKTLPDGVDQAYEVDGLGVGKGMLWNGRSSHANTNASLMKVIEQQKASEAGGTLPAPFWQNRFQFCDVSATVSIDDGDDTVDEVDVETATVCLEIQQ

[3] = molecular target: AMP-activated protein kinase, AMPK (Homo sapiens) (UniProt P54646+O43741+P54619+Q9UGJ0+Q9Y478+Q13131+Q9UGI9); test: AMP-dependent Kinase enzyme assay. An in vitro enzyme assay that detects ADP turnover that is directly proportional to AMPK activity. This uses naive AMPK that is activated during the assay with MK-8722; assay type: functional; settings: 30 µM
[4] = molecular target: Sialic acid-binding Ig-like lectin 9 (Homo sapiens) (UniProt Q9Y336); test: Hs-Siglec9 ALPHAscreen SOP 20170721; settings: 10 µM
Trypanosoma cruzi = test: Trypanosoma cruzi phosphomannomutase and mannose-1-phosphate guanylyltransferase assay; assay type: functional; settings: 10 µM
[5] = molecular target: T2, Arginase-2, mitochondrial (Homo sapiens) (UniProt P78540); test: in vitro enzyme assay to detect the production of urea directly proportional to the activity of Arginase II; assay type: functional; settings: 33.3 µM; also: in the data most compounds retested in dose-response had high values
T2 sequence (whole entry): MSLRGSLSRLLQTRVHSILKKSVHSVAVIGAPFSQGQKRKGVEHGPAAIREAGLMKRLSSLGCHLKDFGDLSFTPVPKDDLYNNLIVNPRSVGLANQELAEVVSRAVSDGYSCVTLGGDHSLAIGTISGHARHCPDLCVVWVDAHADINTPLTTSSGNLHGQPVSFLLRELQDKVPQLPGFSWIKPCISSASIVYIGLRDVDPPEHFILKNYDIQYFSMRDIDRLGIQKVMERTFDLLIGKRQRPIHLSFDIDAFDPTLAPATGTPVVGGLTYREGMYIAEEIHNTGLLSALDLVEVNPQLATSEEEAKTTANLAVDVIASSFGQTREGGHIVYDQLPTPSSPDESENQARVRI

[6] = molecular target: T3, Proteasome subunit beta (Trypanosoma cruzi) (UniProt O96673); test: Trypanosoma cruzi proteasome chymotrypsin-like activity (TcProtChymo) assay.; also: in the data most compounds retested in dose-response had high values; assay type: functional; settings: 9.37 µM
T3 sequence (whole entry): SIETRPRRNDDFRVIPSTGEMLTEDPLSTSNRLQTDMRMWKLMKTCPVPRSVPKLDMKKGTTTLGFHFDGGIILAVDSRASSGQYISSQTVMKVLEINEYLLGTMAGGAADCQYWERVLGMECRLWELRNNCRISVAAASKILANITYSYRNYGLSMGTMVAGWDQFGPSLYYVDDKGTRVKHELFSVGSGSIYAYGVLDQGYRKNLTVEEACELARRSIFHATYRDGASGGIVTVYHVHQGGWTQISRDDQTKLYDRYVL

Homo sapiens = species: Homo sapiens; test: To identify inhibition of the IFN signalling (Jak-Stat) pathway via expression of an eGFP reporter gene under the control of an IFN-stimulated response element (ISRE) containing MxA promoter.; assay type: functional; settings: 30 µM
[7] = molecular target: T4, Tyrosyl-tRNA synthetase, putative (Trypanosoma cruzi (strain CL Brener)) (UniProt Q4DSP6); test: Trypanosoma cruzi tyrosyl tRNA synthetase (TcYRS) _High Tyrosine SOP; assay type: functional; settings: 30 µM; also: in the data most compounds retested in dose-response had high values
T4 sequence (whole entry): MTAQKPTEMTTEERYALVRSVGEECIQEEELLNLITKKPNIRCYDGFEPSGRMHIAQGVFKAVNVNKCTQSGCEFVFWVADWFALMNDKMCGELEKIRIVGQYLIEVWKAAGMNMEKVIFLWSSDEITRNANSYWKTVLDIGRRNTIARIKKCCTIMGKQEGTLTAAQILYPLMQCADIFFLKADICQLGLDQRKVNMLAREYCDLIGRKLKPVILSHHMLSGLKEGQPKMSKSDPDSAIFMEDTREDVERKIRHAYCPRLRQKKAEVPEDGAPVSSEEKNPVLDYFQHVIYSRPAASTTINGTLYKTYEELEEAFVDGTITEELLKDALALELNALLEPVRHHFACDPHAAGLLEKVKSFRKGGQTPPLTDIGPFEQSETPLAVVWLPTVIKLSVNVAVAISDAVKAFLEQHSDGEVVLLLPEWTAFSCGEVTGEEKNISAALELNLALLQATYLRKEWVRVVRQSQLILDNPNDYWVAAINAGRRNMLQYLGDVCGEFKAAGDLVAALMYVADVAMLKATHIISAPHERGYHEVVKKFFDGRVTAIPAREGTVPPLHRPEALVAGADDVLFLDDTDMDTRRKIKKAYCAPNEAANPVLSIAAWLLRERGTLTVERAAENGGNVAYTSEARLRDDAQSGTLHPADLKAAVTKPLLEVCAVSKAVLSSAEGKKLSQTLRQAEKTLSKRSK

[8] = molecular target: T4, Tyrosyl-tRNA synthetase, putative (Trypanosoma cruzi (strain CL Brener)); test: Trypanosoma cruzi tyrosyl tRNA synthetase (TcYRS) SOP; assay type: functional; settings: 30 µM
[9] = molecular target: Chromo domain-containing protein 1 (Saccharomyces cerevisiae (strain ATCC 204508 / S288c) (Baker's yeast)) (UniProt P32657); test: ScCHD-1 Enzyme Inhibition Assay; assay type: functional; settings: 30 µM; also: in the data most compounds retested in dose-response had high values
Chromo domain-containing protein 1 (Saccharomyces cerevisiae (strain ATCC 204508 / S288c) (Baker's yeast)), sequence (P32657 whole entry, the tested form may be a part): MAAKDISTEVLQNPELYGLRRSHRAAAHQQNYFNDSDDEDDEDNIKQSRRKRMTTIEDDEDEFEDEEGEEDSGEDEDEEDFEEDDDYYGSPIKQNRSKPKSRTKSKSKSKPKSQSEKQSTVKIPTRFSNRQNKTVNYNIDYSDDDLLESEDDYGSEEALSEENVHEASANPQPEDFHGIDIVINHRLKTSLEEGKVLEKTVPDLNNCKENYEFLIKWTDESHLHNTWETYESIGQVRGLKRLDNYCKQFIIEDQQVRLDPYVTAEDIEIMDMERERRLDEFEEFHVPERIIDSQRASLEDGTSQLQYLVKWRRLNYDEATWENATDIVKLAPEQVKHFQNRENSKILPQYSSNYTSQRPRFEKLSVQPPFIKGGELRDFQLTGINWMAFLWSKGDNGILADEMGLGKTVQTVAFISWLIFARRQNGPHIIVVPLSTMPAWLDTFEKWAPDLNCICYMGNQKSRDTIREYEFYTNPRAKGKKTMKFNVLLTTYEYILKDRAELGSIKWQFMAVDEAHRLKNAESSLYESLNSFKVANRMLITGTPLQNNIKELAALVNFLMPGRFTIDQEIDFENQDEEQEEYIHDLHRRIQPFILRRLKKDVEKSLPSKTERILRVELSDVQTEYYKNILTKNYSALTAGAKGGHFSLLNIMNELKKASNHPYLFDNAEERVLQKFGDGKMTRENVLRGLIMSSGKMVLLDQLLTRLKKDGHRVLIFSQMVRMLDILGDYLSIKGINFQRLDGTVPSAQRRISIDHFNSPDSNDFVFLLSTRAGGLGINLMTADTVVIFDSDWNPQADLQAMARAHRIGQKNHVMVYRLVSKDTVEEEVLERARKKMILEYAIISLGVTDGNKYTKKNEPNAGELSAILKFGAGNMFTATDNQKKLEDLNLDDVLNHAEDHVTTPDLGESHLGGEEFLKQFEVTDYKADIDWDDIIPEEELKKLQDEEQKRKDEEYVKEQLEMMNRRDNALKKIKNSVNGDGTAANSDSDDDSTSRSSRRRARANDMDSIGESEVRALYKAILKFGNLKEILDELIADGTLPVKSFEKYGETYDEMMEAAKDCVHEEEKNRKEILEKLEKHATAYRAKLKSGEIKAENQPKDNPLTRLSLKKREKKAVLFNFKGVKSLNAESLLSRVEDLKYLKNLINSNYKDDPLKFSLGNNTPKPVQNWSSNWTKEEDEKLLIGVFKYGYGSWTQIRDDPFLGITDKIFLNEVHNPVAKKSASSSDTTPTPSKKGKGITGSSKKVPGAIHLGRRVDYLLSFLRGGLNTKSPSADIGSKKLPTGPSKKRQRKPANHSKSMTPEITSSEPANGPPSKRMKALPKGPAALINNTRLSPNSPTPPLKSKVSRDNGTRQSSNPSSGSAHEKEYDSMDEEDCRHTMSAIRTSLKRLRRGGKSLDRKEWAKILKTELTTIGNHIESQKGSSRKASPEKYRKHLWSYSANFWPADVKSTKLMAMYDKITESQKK

Protein translocase subunit SecA (Escherichia coli (strain K12)), sequence (P10408 whole entry): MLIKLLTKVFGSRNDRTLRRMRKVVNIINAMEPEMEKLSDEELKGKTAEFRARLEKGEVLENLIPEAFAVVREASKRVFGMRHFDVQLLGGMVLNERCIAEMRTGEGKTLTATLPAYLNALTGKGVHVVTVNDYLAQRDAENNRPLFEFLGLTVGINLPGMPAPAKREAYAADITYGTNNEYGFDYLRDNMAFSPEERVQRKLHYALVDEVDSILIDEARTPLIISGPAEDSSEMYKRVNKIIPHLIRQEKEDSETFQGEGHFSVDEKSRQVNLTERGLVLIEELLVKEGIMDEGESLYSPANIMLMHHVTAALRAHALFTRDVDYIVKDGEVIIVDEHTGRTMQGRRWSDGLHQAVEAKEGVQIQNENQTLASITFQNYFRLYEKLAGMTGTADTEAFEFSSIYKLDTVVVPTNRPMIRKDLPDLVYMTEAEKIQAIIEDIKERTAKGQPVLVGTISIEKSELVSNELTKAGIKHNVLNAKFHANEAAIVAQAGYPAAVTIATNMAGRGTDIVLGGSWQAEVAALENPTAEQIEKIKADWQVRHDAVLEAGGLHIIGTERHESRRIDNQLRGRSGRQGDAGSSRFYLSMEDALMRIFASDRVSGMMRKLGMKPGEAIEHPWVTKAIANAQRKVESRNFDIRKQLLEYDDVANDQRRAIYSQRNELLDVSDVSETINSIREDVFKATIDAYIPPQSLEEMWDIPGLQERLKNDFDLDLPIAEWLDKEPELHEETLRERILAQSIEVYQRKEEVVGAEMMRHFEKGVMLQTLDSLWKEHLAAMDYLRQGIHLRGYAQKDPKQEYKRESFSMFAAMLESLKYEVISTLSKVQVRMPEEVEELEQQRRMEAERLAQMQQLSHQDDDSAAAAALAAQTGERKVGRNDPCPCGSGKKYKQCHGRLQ
Sialic acid-binding Ig-like lectin 9 (Homo sapiens), sequence (Q9Y336 whole entry): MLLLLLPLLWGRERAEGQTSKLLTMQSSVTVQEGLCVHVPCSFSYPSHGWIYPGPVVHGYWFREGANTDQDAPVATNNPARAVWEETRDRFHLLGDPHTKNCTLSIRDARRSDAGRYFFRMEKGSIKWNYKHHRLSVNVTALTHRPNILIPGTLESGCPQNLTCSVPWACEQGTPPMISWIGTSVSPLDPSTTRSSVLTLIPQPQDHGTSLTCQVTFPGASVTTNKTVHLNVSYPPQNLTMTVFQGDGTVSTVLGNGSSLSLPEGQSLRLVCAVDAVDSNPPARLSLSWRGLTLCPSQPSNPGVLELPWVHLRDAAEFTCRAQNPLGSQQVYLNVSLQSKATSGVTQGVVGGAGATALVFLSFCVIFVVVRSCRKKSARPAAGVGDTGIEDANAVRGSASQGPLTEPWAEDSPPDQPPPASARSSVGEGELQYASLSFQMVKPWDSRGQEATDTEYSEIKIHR

SMILES | Percent Effect [1] [%] | Percent Effect [2] [%] | Percent Effect [3] [%] | Percent Effect [4] [%] | Percent Effect (Trypanosoma cruzi) [%] | Percent Effect [5] [%] | Percent Effect [6] [%] | Percent Effect (Homo sapiens) [%] | Percent Effect [7] [%] | Percent Effect [8] [%] | Percent Effect [9] [%]
c1csc(-c2nc(CN3CCOC(Cn4cncn4)C3)cs2)c1 (configuration not stated) | -4.12 | 7.89 | -2.14 | 1.07 | -3.83 | 0 | 15.5 | -10.6 | 4.43 | 6.17 | -6.35
COC(=O)CCNC(=O)C1CC(=O)N(C2CCCC2)C1 (configuration not stated) | -4.42 | -2.7 | -0.395 | -6.64 | -0.781 | -2.08 | 5.83 | -6.8 | 1.98 | 6.1 | -2.5
CCc1nc(C2CCCN2CC(=O)Nc2c(C)nn(C)c2C)no1 (configuration not stated) | -2.75 | 0 | -6.03 | -5.34 | -0.979 | -0.455 | 7.81 | 10.6 | 1.07 | 2.5 | 1.02
CC(C)OCCOCc1cccc(NC(=O)NCc2ccncc2)c1 | 2.27 | 13 | -7.84 | -0.138 | -0.295 | -11 | 11.5 | 30.4 | 6.45 | 13.6 | -2.65
CCOC(=O)[C@]12CCCN(Cc3ccco3)C[C@H]1CN(CCN(C)C)C2 | -2.71 | 7.79 | 3.96 | 8.64 | -0.888 | -0.645 | 14.4 | 2.34 | 1.06 | 8.97 | -6.8
Cc1cnn(CCC(=O)N2CCCC(c3cc(C(N)=O)[nH]n3)C2)c1 (configuration not stated) | -1.91 | 5.41 | -10.4 | 10.5 | 1.79 | -2.4 | -0.901 | 4.5 | 1.48 | 11.1 | -7.36
Cn1nccc1C1CCN(Cc2csc(-c3ncccn3)n2)CC1 | -3.65 | 24.3 | -7.27 | 6.8 | 6.96 | -0.554 | 8.08 | 13.2 | 11.9 | 28.1 | -7.46
CC(=O)Nc1ncc(S(=O)(=O)Nc2ccc(F)cc2F)s1 | -1.2 | 9.33 | -2.12 | -4.17 | -6.68 | -5.11 | 19 | 12.9 | 3.17 | 10.3 | -9.04
CN(C)C(=O)CN1CCCCC1c1nc(N)ncc1-c1ccccc1 (configuration not stated) | -1.46 | 2.67 | 10.4 | 1.52 | -2.95 | 2.1 | 2.56 | -0.722 | 4.25 | 6.41 | -5.48
Cn1cnnc1C1CCCN(C(=O)c2ccc3c(c2)OCCCO3)C1 (configuration not stated) | -6.73 | 18.2 | -5.65 | -3.72 | 3.04 | 0.21 | 15.3 | -4.88 | 4.76 | 23.5 | -15.9
Cc1nc(C2CCCN(C(=O)Cn3ccccc3=O)C2)no1 (configuration not stated) | -0.276 | 0 | 3.05 | 1.79 | -0.564 | 4.6 | -4.84 | 8.71 | 2.45 | 4.88 | 3.7
O=S1(=O)CCCN1Cc1coc(-c2cccs2)n1 | -1.93 | 15.3 | -14.2 | 1.81 | 2.82 | 13.2 | 23.3 | -8.56 | 5.26 | 12.8 | -3.41
O=C(c1cccnc1)N1C[C@@H]2CC[C@H](C1)N(Cc1cccc(Cl)c1F)C2 | -2.44 | 8.22 | 11.4 | 4.43 | -0.588 | 5 | 10.8 | 8.1 | 9.68 | 22.5 | -3.1
CN(CCO)Cc1nnc(C2CCN(C(=O)C(C)(C)C)CC2)n1C | -2.6 | 5.33 | 1.76 | -1.99 | -7.69 | 6.25 | 16.6 | 2.97 | 0.546 | 3.7 | -6
CN(CCc1ccccc1)c1cnn(CC(=O)N2CCSCC2)c(=O)c1 | -1.2 | 0 | 19.7 | 12.4 | -4.5 | 2.73 | -1.6 | 4.15 | 1.07 | 2.5 | 0.365
O=C(NCCNc1ncccn1)C1CCN(c2ncccn2)CC1 | -4.14 | 10.8 | -3.16 | 5.87 | 7.71 | -4.62 | 5.57 | 26.3 | -10.9 | 13.4 | 1.05
O=C(NCC(F)(F)F)C1CSCN1S(=O)(=O)c1ccc(F)cc1 (configuration not stated) | -4.1 | 16.5 | 4.27 | -0.453 | 1.33 | -4.95 | 16.5 | 7.19 | 13.5 | 30.4 | -28
Cc1nnc(C(C)N2CCN(Cc3ccc(C#N)cc3)CC2)o1 (configuration not stated) | -3.48 | 8.11 | -6.14 | 9.9 | -8.77 | 27.7 | -5.22 | 5.6 | 0.493 | 3.7 | 0.608
COCCn1cc2c(n1)C(CNCc1ccco1)OCC2 (configuration not stated) | -7.4 | -2.7 | 0.854 | 9.04 | -0.781 | 0.833 | 18 | 13.2 | 3.96 | -3.66 | -1.08
O=C(c1ccc(F)cc1)N1C[C@H]2CCC[C@@]2(COCc2ccccn2)C1 | -4.13 | 8.11 | -4.94 | 1.62 | 2.44 | 7.96 | 22 | -12.1 | 3.24 | 17.9 | 1.95
Cc1cc(CNC(=O)NC(C)c2ccncc2)no1 (configuration not stated) | -0.908 | 7.79 | 2.08 | 2.87 | -8.36 | -1.38 | 12.7 | 11.9 | 2.15 | 6.17 | -1.85
O=C(Nc1cccc(OCc2cccc(F)c2)c1)C1COCCO1 (configuration not stated) | -6.19 | -8 | 0.056 | 1.36 | -3.41 | -0.521 | 13.2 | 28 | -8.2 | -11.1 | -6.84
